Here are results for seven molecules from PubChem BioAssay (NCATS).

“And” between values parts separate entries of the source, which are not always exact repeats. Equal values may be shown once. Records with an inconclusive call do not appear. The source made the active and inactive calls. Unless noted, calls follow the shape of the dose curve; as a rule, active = well fitted curve in the direction sought with a large enough effect; inconclusive = small, poorly fitted or top-dose-only effect, or another doubt; inactive = no such curve, though single readings can be large; an effect the other way counts as inactive or inconclusive.

Experiment [1] deals with Mitogen-activated protein kinase 10 (Mus musculus) (UniProt Q61831). The experiment in a line: JNK3 AlphaScreen Assay (AID 530; active = well fitted curve in either direction with a large enough effect, not every such curve was filed as active;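 also: kinase came from lysate of stimulated human HepG2 cells; signal reports phosphorylation of biotinylated GST-cJun 1-79 at Ser73 with 10 µM ATP; % is scaled to controls: 0 for no effect and ±100 for the full control effect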). The gist of the method: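 qHTS titrations with 15 min compound pre-incubation before adding ATP (10 uM final). Read-out: AlphaScreen of Ser73-phosphorylated biotin-GST-cJun using HepG2 lysate JNK3 activated by IL-1β and TNFα.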
A general note: Alpha assays give light when donor and acceptor beads are brought close together.

The nature of experiment [2]: Cellular Toxicity (caspase-3) Hek293 (AID 664).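 Also: cells exposed to compound for 16 h at 37 °C before readout.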 Particulars: HEK293 caspase-3 activation, DMSO = 0%, 100 µM tamoxifen = 100%; at 92.2 µM (top of the series). In short, it runs like this:
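qHTS, HEK293 (human embryonic kidney), 16 h cpd exposure in complete medium. Caspase-3/7 activation = luminescence increase; normalized to DMSO/100 uM tamoxifen; Hill-fit AC50.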

Experiment [3] can be described thus: Cell Viability - LYMP2-007 (AID 979).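 Also: cells exposed to compound for 24 h before reading; nearly all actives have a fitted effect of over 60% in size.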 Also: potency is read from the fitted curve at half-maximal effect. In short, it runs like this: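 Cells are seeded at 2500 per well and rested 5 hr. Compounds are then added over a concentration series for 24 hr at 37 C. CellTiter-Glo is added for 30 min at room temperature before luminescence reading.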
The nature of experiment [4]: Cell Viability - LYMP2-012 (AID 982).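 Also: cellular ATP by luciferase luminescence where a drop means cytotoxicity; cells exposed to compound for one day before reading; nearly all actives have a fitted effect of over 55% in size.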 Also: potency is read from the fitted curve at half-maximal effect.
The nature of experiment [5]: Cell Viability - LYMP1-002 - Assay at 40 hr (AID 994).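 Also: 0% = DMSO only and full inhibition = 92 µM tetraoctylammonium bromide; nearly all actives have a fitted effect of over 60% in size.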 In short, it runs like this: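 Cells are plated at 2500 per well and rested 5 hr at 37 C. Compounds are added and incubated 40 hr at 37 C. CellTiter-Glo reagent is added for 30 min at room temperature before luminescence is read.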
Experiment [6] deals with Estrogen receptor (Homo sapiens) (UniProt P03372). The experiment in a line: qHTS assay for small molecule antagonists of estrogen receptor alpha signaling (AID 588513; active = well fitted curve in the direction sought with a large enough effect in the signal ratio, with a control signal flat, not every such curve was filed as active; the % refers to the signal ratio; also: % is scaled to controls: 0 for no effect and ±100 for the full control effect). The gist of the method:
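Antagonist mode: inhibition of 0.5 nM 17-beta-estradiol-driven beta-lactamase reporter in HEK 293 ER-alpha-UAS-bla cells, 18 h at 37C, CCF4 readout after 2 h at RT. Normalised to estradiol and DMSO; titration fitted to Hill.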
A general note: In qHTS, concentration-response curves come from the screen itself.

Experiment [7] has the same target. The experiment in a line: qHTS assay for small molecule agonists of estrogen receptor alpha signaling (AID 588514; calls by dose curve;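 also: 0% = vehicle only and 100% = reference agonist; nearly all actives have a fitted effect of over 70% in size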). The gist of the method: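 Efficacy is expressed against 20 nM 17-beta-estradiol (100%) and DMSO basal (0%); EC50 from Hill equation. Assay: beta-lactamase reporter in ER-alpha-UAS-bla HEK 293 cells, 18 h compound incubation, CCF4 detection.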
The target in experiment [8] is Glucocorticoid receptor (Homo sapiens) (UniProt P04150). The experiment in a line: qHTS assay for small molecule antagonists of glucocorticoid receptor signaling (AID 588533; active = well fitted inhibition curve with a large enough effect in the signal ratio, with a control signal flat, not every such curve was filed as active; the % refers to the signal ratio;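 also: cells stimulated with 2 nM dexamethasone as agonist; % is scaled to controls: 0 for no effect and ±100 for the full control effect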). In short, it runs like this: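 Antagonist-mode qHTS: compound titrations added to GRE-bla HeLa cells, then dexamethasone 2 nM final; 18 h, 37 C. CCF4 FRET fluorescence normalized to dexamethasone and DMSO; IC50 from Hill fit.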
Glucocorticoid receptor (Homo sapiens), sequence (P04150 whole entry, looked up): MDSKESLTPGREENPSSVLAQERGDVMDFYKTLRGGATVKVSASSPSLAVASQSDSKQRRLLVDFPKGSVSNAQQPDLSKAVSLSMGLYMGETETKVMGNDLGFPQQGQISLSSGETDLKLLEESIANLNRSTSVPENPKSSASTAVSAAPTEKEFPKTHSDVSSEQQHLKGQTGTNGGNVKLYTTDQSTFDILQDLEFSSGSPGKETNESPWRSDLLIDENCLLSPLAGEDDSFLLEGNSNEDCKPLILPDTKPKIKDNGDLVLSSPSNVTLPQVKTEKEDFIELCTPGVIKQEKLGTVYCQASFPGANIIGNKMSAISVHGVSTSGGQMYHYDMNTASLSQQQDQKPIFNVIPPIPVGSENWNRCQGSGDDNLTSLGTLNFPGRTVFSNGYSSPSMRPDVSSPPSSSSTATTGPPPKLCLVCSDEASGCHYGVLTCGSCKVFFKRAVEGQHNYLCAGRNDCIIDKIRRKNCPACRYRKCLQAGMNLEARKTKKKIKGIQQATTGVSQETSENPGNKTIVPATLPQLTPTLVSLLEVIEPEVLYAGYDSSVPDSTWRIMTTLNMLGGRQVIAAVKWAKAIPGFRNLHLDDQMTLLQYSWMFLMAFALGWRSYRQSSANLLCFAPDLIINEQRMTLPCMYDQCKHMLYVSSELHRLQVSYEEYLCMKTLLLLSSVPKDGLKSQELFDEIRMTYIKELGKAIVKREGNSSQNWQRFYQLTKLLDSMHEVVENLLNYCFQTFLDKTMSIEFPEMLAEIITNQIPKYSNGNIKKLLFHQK

The target of experiment [9] is Peroxisome proliferator-activated receptor gamma (Homo sapiens) (UniProt P37231). Briefly: qHTS assay for small molecule agonists of peroxisome proliferator-activated receptor gamma signaling (AID 588536; active = well fitted curve in the direction sought with a large enough effect in the signal ratio, with a control signal flat, not every such curve was filed as active; the % refers to the signal ratio;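 also: 0% = DMSO basal wells and 100% = rosiglitazone at 2 µM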). The gist of the method: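 Cells were plated and held 6–6.5 h at 37 C, then compounds were added as a titration series. After a further 16 h, CCF4 dye was loaded for 2 h at room temperature and emission at 460/530 nm recorded.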
Peroxisome proliferator-activated receptor gamma (Homo sapiens), sequence (P37231 whole entry, looked up): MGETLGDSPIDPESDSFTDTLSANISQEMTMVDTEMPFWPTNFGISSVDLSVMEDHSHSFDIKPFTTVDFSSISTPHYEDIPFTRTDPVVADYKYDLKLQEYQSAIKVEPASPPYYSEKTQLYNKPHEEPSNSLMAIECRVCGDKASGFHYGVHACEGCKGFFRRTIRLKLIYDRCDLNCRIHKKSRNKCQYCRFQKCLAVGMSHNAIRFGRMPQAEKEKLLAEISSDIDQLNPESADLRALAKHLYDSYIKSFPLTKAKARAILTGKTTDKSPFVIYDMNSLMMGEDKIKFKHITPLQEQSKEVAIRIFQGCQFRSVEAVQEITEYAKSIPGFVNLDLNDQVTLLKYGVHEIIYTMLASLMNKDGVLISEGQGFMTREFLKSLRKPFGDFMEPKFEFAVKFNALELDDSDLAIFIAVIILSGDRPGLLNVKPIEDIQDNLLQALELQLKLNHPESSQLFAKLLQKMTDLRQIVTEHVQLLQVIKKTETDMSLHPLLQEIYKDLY

Experiment [10] is described as follows: qHTS assay to identify small molecules that stimulate interleukin-8 (IL-8) secretion (AID 651758; active = well fitted activation curve with a large enough effect in the signal ratio; the % refers to the signal ratio; also: potency is read from the fitted curve at half-maximal effect; as to activation: 0% is about no effect). The gist of the method: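 Secreted IL-8 measured homogeneously by TR-FRET (two labelled anti-IL-8 antibodies, 1-3 h at room temperature) after a 16 h, 37 C compound treatment of THP-1 cells at 2000 cells/well.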
Experiment [11] can be described thus: qHTS assay for cell viability of HEK293 cells (AID 743288). Also: % is scaled to controls: 0 for no effect and ±100 for the full control effect; nearly all actives have a fitted effect of over 50% in size. Particulars: ATP luminescence (CellTiter-Glo), 18 h; max response: stronger effect = lower value. In short, it runs like this:
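Readout is luciferase-coupled ATP content (CellTiter-Glo luminescence, 30 min room temperature) as a measure of metabolically competent cells. Parental HEK293 cells were plated 5 h or more before compound addition, then treated 18 h at 37 C.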

Experiment [12] can be described thus: Cell Viability - LYMP1-002 - Assay at 16 hr (AID 948). Also: potency is read from the fitted curve at half-maximal effect. The gist of the method: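 ATP luminescence (CellTiter-Glo) was measured after 16 hr compound exposure at 37 C of 2500 lymphoblastoid LYMP1-002 cells per well. Concentration-response curves were fitted with the Hill equation to give AC50.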
The nature of experiment [13]: MultiTox-Fluor Cytotoxicity Assay - LYMP1-002 - Live Cells (AID 955).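 Also: cells exposed to compound for 16 hours; % is scaled to controls: 0 for no effect and ±100 for the full control effect.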 In short, it runs like this: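 Cells were seeded at 2500 per well and incubated 5 hr. Compounds were then added for 16 hr at 37 C, followed by MultiTox-Fluor reagent for 60 min at room temperature and fluorescence reading of viable-cell protease signal.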
A short description of experiment [14]: Cell Viability - LYMP2-005 (AID 967).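 Also: plate controls were DMSO only for no effect and 92 µM tetraoctylammonium bromide control for full effect.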 In short, it runs like this: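 LYMP2-005 human lymphoblastoid cells (2500/well) were treated with compounds for 24 h at 37 C. Intracellular ATP was then measured by CellTiter-Glo luminescence after 30 min at room temperature. AC50 values came from Hill-equation fits of qHTS concentration-response data.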
Experiment [15] in a line: Cell Viability - LYMP2-013 (AID 970). Also: nearly all actives have a fitted effect of over 55% in size. Also: potency is read from the fitted curve at half-maximal effect. The gist of the method: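 Cytotoxicity is scored as a concentration-dependent drop in intracellular ATP in human lymphoblastoid cells after 24 hr compound exposure at 37 C. ATP is quantified by luciferase luminescence, and AC50 values come from Hill-equation modeling.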
The nature of experiment [16]: Cell Viability - LYMP2-006 (AID 978). Also: nearly all actives have a fitted effect of over 60% in size. Also: potency is read from the fitted curve at half-maximal effect. In short, it runs like this:
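Potency values are Hill-fit AC50s for decreases in intracellular ATP (CellTiter-Glo luminescence). LYMP2-006 lymphoblastoid cells, 2500 per well, were exposed to compound in complete culture medium for 24 hr at 37 C.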

Experiment [17] in a line: Cell Viability - LYMP2-020 (AID 986). Also: nearly all actives have a fitted effect of over 55% in size. Also: potency is read from the fitted curve at half-maximal effect. In short, it runs like this: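 Seed 2500 cells per well and incubate 5 hr at 37 C. Add compounds at a concentration series and incubate 24 hr at 37 C. Add CellTiter-Glo, wait 30 min at RT, read luminescence, and fit a Hill curve for AC50.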
The target of experiment [18] is Peroxisome proliferator-activated receptor gamma (Homo sapiens) (UniProt P37231). The experiment in a line: qHTS assay for small molecule antagonists of peroxisome proliferator-activated receptor gamma signaling (AID 588537; active = well fitted inhibition curve with a large enough effect in the signal ratio, with a control signal flat, not every such curve was filed as active; the % refers to the signal ratio;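 also: reporter cells co-stimulated with 50 nM rosiglitazone agonist during compound treatment; % of control where 0% means no effect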). In short, it runs like this:
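Antagonist-mode β-lactamase reporter screen run as a titration series. HEK293 PPARγ-UAS-bla cells are stimulated with rosiglitazone (50 nM final) for 16 h, then CCF4 is read at 460/530 nm. Data are scaled between DMSO and rosiglitazone and fitted to the Hill equation.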

The nature of experiment [19]: qHTS assay for small molecule antagonists of peroxisome proliferator-activated receptor delta signaling (AID 588535; active = well fitted inhibition curve with a large enough effect in the signal ratio, with a control signal flat, not every such curve was filed as active; the % refers to the signal ratio;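 as to max response: cells co-treated with a PPAR-delta agonist as stimulator during compound exposure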). Particulars: HEK293T PPARd-UAS-bla, beta-lactamase FRET ratio, 18 h; 460 nm channel. In short, it runs like this:
(§1)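 Titrations were run on PPAR-delta-UAS-bla HEK293T cells in charcoal/dextran-stripped serum, incubated 18 h at 37 C. CCF4 fluorescence (460/530 nm) after 2 h RT; Hill equation yields IC50 and maximal response.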

In experiment [20] the target is Peroxisome proliferator-activated receptor delta (Homo sapiens) (UniProt Q03181). The description is as above. The gist of the method:
as §1

Estrogen receptor (Homo sapiens), sequence (P03372 whole entry, looked up): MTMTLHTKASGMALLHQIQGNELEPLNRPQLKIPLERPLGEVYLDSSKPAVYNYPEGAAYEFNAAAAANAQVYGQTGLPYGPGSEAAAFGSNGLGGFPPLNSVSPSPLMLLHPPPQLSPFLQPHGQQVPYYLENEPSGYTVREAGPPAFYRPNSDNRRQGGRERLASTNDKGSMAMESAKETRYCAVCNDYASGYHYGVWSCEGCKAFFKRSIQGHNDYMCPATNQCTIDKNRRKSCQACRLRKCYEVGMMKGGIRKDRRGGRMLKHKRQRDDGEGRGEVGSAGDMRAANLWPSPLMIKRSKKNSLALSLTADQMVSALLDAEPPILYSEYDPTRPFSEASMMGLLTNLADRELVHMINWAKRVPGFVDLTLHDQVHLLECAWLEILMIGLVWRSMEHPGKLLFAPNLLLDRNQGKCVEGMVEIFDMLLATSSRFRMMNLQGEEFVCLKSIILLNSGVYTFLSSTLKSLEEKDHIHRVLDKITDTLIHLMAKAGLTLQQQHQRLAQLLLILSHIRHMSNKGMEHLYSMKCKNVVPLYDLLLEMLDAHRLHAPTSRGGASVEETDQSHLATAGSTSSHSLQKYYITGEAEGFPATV
Peroxisome proliferator-activated receptor delta (Homo sapiens), sequence (Q03181 whole entry, looked up): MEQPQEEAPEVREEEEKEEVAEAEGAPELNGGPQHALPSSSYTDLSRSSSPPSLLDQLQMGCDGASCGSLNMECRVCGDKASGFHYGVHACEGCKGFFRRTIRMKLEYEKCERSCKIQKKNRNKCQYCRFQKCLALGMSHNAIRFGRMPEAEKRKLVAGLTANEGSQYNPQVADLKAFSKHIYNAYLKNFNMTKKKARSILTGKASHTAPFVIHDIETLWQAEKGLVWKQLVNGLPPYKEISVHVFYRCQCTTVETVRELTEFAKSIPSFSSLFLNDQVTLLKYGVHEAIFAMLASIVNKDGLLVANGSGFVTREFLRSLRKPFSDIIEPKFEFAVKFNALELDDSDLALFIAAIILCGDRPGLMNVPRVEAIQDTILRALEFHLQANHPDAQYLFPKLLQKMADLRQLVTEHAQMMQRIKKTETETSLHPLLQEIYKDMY

For the molecule `Cc1ccccc1OCC1CO1` (centres undefined), the Potency result in experiment [1], in experiment [3], in experiment [4], in experiment [5], in experiment [7] and in experiment [8] was “inactive” each time. Also, in experiment [10], the Potency result was “inactive”. For the same molecule, the caspase-3 activation in [2] was 0.226% (inactive). For the same molecule, the molecule was called inactive in experiment [6] and in experiment [9]. Moreover, in [11], the max response was -12.7% (inactive).
On to `CCCCCCCCOc1ccc(C(=O)O)cc1`, for which the caspase-3 activation in experiment [2] is -2.79% (inactive). Further, the Potency entry in experiment [12], in experiment [14], in experiment [15], in experiment [16], in experiment [3] and in [4] was “inactive” each time. In experiment [8], the Potency result is “inactive”. Also, the molecule was classed as inactive in experiment [13]. Also, in [10], the Potency was 66.8 µM (active). The max response in experiment [11] was 8.21% (inactive).
As for `CC(=O)OC(C(=O)c1ccccc1)c1ccccc1` (centres undefined), the Potency entry in [12], in experiment [14], in experiment [16], in experiment [17], in [5] and in [7] was “inactive” throughout. In addition, the Potency entry in experiment [8], in [18] and in experiment [10] was “inactive” throughout. For the same molecule, the call in experiment [6] was inactive.
As for `C[C@@H]1CC2(OC(O)[C@]3(C)O[C@H]23)O[C@H]2C[C@@]3(C)[C@@H]4CC[C@H]5C(C)(C)C(O[C@@H]6OC[C@@H](O)[C@H](O)[C@H]6O)CC[C@@]56C[C@@]46CC[C@]3(C)[C@@H]12` (some centres undefined), the Potency entry in experiment [1] is “inactive”.
For `CC1=C(/C=C/C(C)=C/C=C/C(C)=C/C=O)C(C)(C)CCC1`, in [1], the Potency result is “inactive”. For the same molecule, the Potency in experiment [15] is 50.1 µM (active); in [16] it was 63.1 µM (active); in experiment [3], 39.8 µM (active); in experiment [10] it was 0.422 µM (active).
With `C/C=C1/C(=O)C[C@H]2[C@@H]3CCC4=CC(=O)CC[C@]4(C)[C@H]3CC[C@]12C`, the Potency entry in experiment [1] and in [14] was “inactive” each time. The Potency is 50.1 µM (active) in experiment [12]; 50.1 µM (active) in experiment [15]; 50.1 µM (active) in experiment [16]; 39.8 µM (active) in experiment [3]; 39.8 µM (active) in experiment [4]; 39.8 µM (active) in experiment [17].
Take `CC(=O)CC(=O)Nc1ccccc1`: the Potency result in [1], in [15], in experiment [16], in experiment [17], in experiment [5] and in [8] was “inactive” in each case. The Potency result in [18] and in [10] was “inactive” each time. The caspase-3 activation in experiment [2] was -0.00159% (inactive). For the same molecule, the call in experiment [13] and in experiment [20] was inactive. Further, the max response in experiment [19] was 18.5%; in experiment [11], 2.12% (inactive) and -0.894% (inactive).
